# About 8,800 targets were measured; listed, in parts, are those with a hit and a random draw of the rest. About 0.5% of all pairs of compound and target were hits. Unmarked numbers belong to inactive results.
# How the values were obtained:
# Experiment in all cases: log2 fold change, soluble protein after heating vs DMSO (PISA); higher = thermal stabilisation; K562 lysate, 10 uM; active = over 0.2 and 3.5 SD of the protein, either way, in both replicates (recomputed)
# lapatinib = compound: CS(=O)(=O)CCNCc1ccc(-c2ccc3ncnc(Nc4ccc(OCc5cccc(F)c5)c(Cl)c4)c3c2)o1 [lapatinib]
# In short: (§1)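 To prepare the extract, K562 pellets were dounce-homogenised in PBS pH 7.4 with 1 mM MgCl2, giving crude material at 1 mg/mL protein. This was treated with 10 μM compound for 30 min, then heated in aliquots for 3 min over 48°C-58°C before pooling and addition of NP-40 to 0.5% at 4°C. Centrifugation at 21,000xg for 90 min left soluble protein in the supernatant, which TMTpro 16plex LC-MS/MS quantified with equalised channel sums. Results are log-two fold changes in thermal stability compared with solvent controls, from duplicates.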
# pictilisib = compound: CS(=O)(=O)N1CCN(Cc2cc3nc(-c4cccc5[nH]ncc45)nc(N4CCOCC4)c3s2)CC1 [pictilisib]
# In short: as §1
# crizotinib = compound: C[C@@H](Oc1cc(-c2cnn(C3CCNCC3)c2)cnc1N)c1c(Cl)ccc(F)c1Cl [crizotinib]
# In short: as §1
# [1] = compound: C[C@H](C1=CC=C(C=C1)C(=O)NC2=C3C=CNC3=NC=C2)N
# In short: as §1
# duvelisib = compound: C[C@H](Nc1ncnc2nc[nH]c12)c1cc2cccc(Cl)c2c(=O)n1-c1ccccc1 [duvelisib]
# In short: as §1
# gandotinib = compound: Cc1cc(Nc2cc(CN3CCOCC3)c3nc(C)c(Cc4ccc(Cl)cc4F)n3n2)n[nH]1 [gandotinib]
# In short: as §1
# tozasertib = compound: Cc1cc(Nc2cc(N3CCN(C)CC3)nc(Sc3ccc(NC(=O)C4CC4)cc3)n2)n[nH]1 [tozasertib]
# In short: as §1
# doramapimod = compound: Cc1ccc(-n2nc(C(C)(C)C)cc2NC(=O)Nc2ccc(OCCN3CCOCC3)c3ccccc23)cc1 [doramapimod]
# In short: as §1
# bafetinib = compound: Cc1ccc(NC(=O)c2ccc(CN3CC[C@H](N(C)C)C3)c(C(F)(F)F)c2)cc1Nc1nccc(-c2cncnc2)n1 [bafetinib]
# In short: as §1
# [2] = compound: Cc1cccc(CC(=O)N2CCc3c2ccc(-c2cn(C)c4ncnc(N)c24)c3F)n1
# In short: as §1
# nilotinib = compound: Cc1cn(-c2cc(NC(=O)c3ccc(C)c(Nc4nccc(-c5cccnc5)n4)c3)cc(C(F)(F)F)c2)cn1 [nilotinib]
# In short: as §1
# [3] = compound: Cc1nc(Nc2n[nH]c3c2CN(C(=O)N[C@H](CN(C)C)c2ccccc2)C3(C)C)c2sccc2n1
# In short: as §1
# dasatinib = compound: Cc1nc(Nc2ncc(C(=O)Nc3c(C)cccc3Cl)s2)cc(N2CCN(CCO)CC2)n1 [dasatinib]
# In short: as §1
# [4] = compound: Cc1ncc(-c2ccnc(Nc3ccc(S(C)(=O)=O)cc3)n2)n1C(C)C
# In short: as §1
# [5] = compound: Cn1cc(-c2ccc3c(c2)CCN3C(=O)Cc2cccc(C(F)(F)F)c2)c2c(N)ncnc21
# In short: as §1
# quisinostat = compound: Cn1cc(CNCC2CCN(c3ncc(C(=O)NO)cn3)CC2)c2ccccc21 [quisinostat]
# In short: as §1
# tipifarnib = compound: Cn1cncc1[C@@](N)(c1ccc(Cl)cc1)c1ccc2c(c1)c(-c1cccc(Cl)c1)cc(=O)n2C [tipifarnib]
# In short: as §1
# [6] = compound: NC(=O)Nc1cc(-c2cccc(F)c2)sc1C(=O)N[C@H]1CCCNC1
# In short: as §1
# [7] = compound: NC(=O)c1cnc(N[C@@H]2CCCC[C@@H]2N)nc1Nc1cccc(-n2nccn2)c1
# In short: as §1
# [8] = compound: NC1(c2ccc(-c3nc4ccn5c(=O)[nH]nc5c4cc3-c3ccccc3)cc2)CCC1
# In short: as §1
# Chain of UniProt P09493 (P09493 whole entry, looked up): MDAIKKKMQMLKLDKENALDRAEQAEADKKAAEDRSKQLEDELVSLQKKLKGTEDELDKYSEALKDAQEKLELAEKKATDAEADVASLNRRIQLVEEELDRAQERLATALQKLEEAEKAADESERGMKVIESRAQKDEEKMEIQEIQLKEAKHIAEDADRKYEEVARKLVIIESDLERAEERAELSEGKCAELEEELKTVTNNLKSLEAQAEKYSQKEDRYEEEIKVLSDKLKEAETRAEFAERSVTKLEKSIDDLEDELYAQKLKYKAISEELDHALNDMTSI
# Chain of UniProt O95071 (O95071 whole entry, looked up): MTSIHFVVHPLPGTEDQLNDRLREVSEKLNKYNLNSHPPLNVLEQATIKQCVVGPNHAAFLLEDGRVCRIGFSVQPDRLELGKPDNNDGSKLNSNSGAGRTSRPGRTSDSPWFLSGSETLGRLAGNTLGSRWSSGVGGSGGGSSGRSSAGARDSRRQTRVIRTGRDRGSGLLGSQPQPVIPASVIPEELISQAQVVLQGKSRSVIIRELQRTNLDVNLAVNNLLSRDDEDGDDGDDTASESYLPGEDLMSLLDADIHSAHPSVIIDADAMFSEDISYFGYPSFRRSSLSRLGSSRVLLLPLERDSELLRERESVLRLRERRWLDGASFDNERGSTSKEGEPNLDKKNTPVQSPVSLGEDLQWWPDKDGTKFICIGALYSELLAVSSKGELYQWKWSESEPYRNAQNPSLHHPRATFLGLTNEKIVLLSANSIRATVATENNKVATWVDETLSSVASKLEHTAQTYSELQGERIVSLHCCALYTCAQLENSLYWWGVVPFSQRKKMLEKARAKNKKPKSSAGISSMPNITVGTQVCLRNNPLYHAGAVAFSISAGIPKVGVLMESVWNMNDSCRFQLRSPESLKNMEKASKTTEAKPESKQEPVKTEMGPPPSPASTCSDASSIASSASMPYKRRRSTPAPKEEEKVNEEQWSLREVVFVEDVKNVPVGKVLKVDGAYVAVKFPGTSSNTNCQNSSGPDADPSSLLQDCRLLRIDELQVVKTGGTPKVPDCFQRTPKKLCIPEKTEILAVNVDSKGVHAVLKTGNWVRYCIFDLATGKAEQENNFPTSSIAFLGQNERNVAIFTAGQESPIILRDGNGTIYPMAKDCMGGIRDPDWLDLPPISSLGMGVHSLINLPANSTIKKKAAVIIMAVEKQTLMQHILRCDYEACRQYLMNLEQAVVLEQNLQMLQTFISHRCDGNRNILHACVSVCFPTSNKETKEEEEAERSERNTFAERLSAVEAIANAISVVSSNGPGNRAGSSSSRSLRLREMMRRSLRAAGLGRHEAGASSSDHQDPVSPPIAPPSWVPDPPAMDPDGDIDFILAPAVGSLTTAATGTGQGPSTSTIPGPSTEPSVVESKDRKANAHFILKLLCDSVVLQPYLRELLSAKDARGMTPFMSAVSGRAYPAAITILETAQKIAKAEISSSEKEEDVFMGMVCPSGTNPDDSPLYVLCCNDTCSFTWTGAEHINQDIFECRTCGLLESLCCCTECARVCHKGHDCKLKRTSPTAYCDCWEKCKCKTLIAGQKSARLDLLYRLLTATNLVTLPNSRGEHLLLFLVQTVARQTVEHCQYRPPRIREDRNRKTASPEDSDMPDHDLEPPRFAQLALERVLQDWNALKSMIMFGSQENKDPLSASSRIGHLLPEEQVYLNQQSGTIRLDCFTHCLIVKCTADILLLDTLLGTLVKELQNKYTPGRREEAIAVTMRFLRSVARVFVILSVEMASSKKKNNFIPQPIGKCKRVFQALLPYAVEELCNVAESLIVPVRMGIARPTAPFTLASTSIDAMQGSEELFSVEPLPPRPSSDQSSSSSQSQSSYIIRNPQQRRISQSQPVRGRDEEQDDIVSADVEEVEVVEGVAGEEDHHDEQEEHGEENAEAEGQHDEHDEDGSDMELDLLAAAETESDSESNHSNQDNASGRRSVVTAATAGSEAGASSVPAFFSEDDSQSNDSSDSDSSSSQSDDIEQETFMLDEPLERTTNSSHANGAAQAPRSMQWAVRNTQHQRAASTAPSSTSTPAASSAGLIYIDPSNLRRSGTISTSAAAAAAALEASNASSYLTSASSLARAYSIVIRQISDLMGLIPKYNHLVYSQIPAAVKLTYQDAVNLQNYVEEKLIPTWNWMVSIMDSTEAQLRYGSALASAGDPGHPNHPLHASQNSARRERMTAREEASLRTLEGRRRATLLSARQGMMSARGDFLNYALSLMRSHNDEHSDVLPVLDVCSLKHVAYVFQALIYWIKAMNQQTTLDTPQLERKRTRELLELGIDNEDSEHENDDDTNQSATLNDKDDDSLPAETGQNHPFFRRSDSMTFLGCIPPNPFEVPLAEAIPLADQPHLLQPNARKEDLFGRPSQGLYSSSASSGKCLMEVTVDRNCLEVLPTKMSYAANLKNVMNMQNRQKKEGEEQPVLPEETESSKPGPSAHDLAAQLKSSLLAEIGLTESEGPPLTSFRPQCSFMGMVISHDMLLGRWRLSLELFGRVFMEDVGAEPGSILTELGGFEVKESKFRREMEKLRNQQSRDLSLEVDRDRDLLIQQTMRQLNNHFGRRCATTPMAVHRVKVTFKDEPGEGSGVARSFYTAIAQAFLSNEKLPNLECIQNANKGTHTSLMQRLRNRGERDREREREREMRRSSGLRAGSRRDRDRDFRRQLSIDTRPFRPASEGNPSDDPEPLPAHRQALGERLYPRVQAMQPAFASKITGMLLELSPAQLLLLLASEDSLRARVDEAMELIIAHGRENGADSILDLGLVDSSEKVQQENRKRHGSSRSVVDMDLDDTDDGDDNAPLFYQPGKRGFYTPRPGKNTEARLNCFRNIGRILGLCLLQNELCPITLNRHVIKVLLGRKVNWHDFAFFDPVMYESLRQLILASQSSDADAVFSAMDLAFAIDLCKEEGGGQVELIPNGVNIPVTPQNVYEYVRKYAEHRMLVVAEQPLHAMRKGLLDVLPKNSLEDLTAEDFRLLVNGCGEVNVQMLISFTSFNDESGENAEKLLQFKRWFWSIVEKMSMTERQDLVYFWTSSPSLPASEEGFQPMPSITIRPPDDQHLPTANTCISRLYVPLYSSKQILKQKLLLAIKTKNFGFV
# Chain of UniProt O43493 (O43493 whole entry, looked up): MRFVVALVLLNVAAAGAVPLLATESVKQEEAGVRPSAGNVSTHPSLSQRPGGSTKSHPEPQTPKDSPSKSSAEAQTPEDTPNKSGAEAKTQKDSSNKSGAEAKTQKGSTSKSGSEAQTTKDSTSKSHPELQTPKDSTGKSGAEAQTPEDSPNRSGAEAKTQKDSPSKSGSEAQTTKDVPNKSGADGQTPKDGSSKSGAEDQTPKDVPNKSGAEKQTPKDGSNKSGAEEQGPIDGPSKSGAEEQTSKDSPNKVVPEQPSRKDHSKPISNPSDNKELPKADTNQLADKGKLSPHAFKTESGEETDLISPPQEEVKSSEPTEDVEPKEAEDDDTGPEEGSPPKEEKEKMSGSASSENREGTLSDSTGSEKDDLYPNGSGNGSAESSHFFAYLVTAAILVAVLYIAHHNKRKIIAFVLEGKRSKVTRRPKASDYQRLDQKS
# Chain of UniProt Q9H7E2 (Q9H7E2 whole entry, looked up): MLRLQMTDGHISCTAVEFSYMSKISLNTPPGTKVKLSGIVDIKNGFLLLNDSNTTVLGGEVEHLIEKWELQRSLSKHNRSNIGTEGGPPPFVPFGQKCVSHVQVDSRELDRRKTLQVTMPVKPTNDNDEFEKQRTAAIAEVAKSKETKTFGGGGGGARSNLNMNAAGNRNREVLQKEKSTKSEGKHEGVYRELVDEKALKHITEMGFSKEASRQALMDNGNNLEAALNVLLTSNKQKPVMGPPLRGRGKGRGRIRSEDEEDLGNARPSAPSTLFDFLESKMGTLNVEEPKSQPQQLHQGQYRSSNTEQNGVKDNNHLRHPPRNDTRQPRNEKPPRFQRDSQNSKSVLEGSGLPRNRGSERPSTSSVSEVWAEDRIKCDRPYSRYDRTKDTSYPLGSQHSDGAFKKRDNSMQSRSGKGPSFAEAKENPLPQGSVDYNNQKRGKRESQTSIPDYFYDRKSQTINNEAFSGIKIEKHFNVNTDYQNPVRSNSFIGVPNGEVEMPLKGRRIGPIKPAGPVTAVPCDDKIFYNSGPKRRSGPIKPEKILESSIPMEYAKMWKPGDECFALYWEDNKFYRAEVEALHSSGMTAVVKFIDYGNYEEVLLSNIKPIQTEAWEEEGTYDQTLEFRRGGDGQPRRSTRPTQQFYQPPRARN
# Chain of UniProt Q8WUH2 (Q8WUH2 whole entry, looked up): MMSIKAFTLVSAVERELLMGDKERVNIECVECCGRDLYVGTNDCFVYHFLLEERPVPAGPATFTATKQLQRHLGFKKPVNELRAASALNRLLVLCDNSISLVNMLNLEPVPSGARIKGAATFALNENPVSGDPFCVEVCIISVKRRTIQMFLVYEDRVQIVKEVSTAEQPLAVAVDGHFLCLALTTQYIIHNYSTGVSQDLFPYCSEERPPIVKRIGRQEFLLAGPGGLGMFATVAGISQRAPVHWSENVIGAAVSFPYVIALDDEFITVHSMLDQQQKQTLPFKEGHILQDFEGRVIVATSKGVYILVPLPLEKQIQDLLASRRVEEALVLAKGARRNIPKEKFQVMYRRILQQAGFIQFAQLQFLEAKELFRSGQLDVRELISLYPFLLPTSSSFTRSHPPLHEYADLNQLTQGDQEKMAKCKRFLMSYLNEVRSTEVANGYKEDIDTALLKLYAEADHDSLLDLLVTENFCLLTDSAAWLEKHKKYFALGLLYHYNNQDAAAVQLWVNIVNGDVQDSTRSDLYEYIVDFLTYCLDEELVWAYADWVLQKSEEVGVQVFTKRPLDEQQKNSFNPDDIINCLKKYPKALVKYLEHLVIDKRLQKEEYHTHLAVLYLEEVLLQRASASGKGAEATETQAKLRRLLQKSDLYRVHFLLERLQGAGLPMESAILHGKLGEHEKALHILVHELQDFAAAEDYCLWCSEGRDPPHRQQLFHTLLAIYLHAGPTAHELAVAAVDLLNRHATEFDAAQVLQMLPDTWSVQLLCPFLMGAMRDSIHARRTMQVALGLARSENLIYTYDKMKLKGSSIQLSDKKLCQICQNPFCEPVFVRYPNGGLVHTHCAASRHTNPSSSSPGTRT
Target,log2 fold change (lapatinib),log2 fold change (pictilisib),log2 fold change (crizotinib),log2 fold change [1],log2 fold change (duvelisib),log2 fold change (gandotinib),log2 fold change (tozasertib),log2 fold change (doramapimod),log2 fold change (bafetinib),log2 fold change [2],log2 fold change (nilotinib),log2 fold change [3],log2 fold change (dasatinib),log2 fold change [4],log2 fold change [5],log2 fold change (quisinostat),log2 fold change (tipifarnib),log2 fold change [6],log2 fold change [7],log2 fold change [8]
UBL4A (UniProt P11441),-0.003,-0.057,0.112,0.253 (active),0.007,-0.157,0.076,-0.029,-0.044,-0.06,-0.005,-0.013,0.052,-0.037,0.036,0.157,-0.024,0.02,0.007,0.016
UBR5 (UniProt O95071),-0.003,-0.009,-0.055,-0.01,-0.004,-0.018,0.001,0.012,-0.047,0.046,0.006,0.027,-0.028,-0.019,0.019,-0.059,-0.02,0.005,0.013,-0.009
TUBGCP3 (UniProt Q96CW5),-0.017,0.012,-0.055,-0.012,0.036,-0.054,0.027,0.014,-0.057,0.013,-0.031,0.029,-0.038,0.043,0.038,-0.083,-0.023,0.009,0.002,0.012
TMEM87B (UniProt Q96K49),-0.044,0.147,-0.017,0.004,0.039,-0.077,0.068,0.026,0.126,0,0.008,0.086,-0.006,-0.02,0.023,-0.012,-0.011,-0.016,-0.019,-0.048
TDRD3 isoform 3 (UniProt Q9H7E2),0.005,-0.038,0.024,0.127,-0.02,-0.068,0.034,-0.151,0.093,0.01,0.261,-0.04,0.033,0.17,0.01,-0.023,-0.152,0.042,0.014,0.064
TTL (UniProt Q8NG68),-0.015,-0.057,-0.067,0.096,0.356 (active),-0.033,-0.112,-0.011,-0.091,-0.048,-0.045,-0.082,-0.049,-0.062,0.056,-0.115,-0.008,0.017,0.018,0.03
TIMM44 (UniProt O43615),0.04,0.022,0.055,0.009,-0.003,0.136,0.019,0.058,-0.067,0.065,0.082,-0.011,-0.087,0.023,-0.028,0.003,-0.108,-0.058,0,-0.031
TESC (UniProt Q96BS2),-0.03,-0.122,0,-0.095,0.026,-0.066,0.026,0.073,0.048,0.037,0.031,-0.025,0.053,0.05,0.02,0.012,0.012,-0.036,-0.035,0.049
TGFBRAP1 (UniProt Q8WUH2),-0.029,-0.021,-0.034,-0.001,-0.03,-0.138,0.052,0.028,-0.056,-0.007,0.005,-0.043,-0.048,-0.015,0.06,-0.076,0.004,0.029,0.009,0.04
TLK2 isoform 2 (UniProt Q86UE8),-0.041,0.112,-0.029,-0.115,-0.042,0.351 (active),0.126,0.006,0.004,0.049,-0.008,0.243,-0.004,0.162,0.007,-0.099,0.005,0.073,0.048,-0.035
TLK1 isoform 2 (UniProt Q9UKI8),-0.047,0.135,-0.061,-0.032,-0.048,0.456 (active),0.014,0.011,-0.014,0.022,-0.044,0.414 (active),-0.005,0.188,-0.036,-0.23,0.023,0.133,0.035,-0.021
TPM1 isoform 4 (UniProt P09493),0.032,-0.051,0.001,0.061,-0.029,-0.142,0.013,0.012,0.011,-0.142,0.02,0,0.004,-0.031,0.004,0.023,-0.008,-0.016,-0.018,-0.019
TTI2 (UniProt Q6NXR4),-0.033,-0.033,-0.016,-0.032,-0.018,-0.023,0.004,-0.023,-0.017,0.082,0.022,0.029,-0.051,0.044,0.01,-0.009,-0.018,-0.003,0.049,-0.013
TGOLN2 isoform 7 (UniProt O43493),-0.007,0.001,0.045,-0.051,0.021,0.034,-0.065,-0.03,0.032,0.034,-0.059,-0.004,0.023,0.021,0.033,-0.029,-0.087,0.014,0.019,0.008
THADA (UniProt Q6YHU6),-0.042,-0.06,-0.073,-0.041,-0.02,-0.064,-0.003,-0.002,-0.041,0.086,0.009,0.012,-0.048,0.008,0.027,-0.115,-0.011,0.053,0.007,0.002
TFCP2 (UniProt Q12800),0.043,0.083,-0.093,0,-0.016,0.098,0.021,0.168,-0.075,0.004,0.042,0.023,-0.015,0.023,0.02,-0.072,-0.022,0.066,0.066,-0.059

# From the supplement of paper PMC10849652
